Measured values taken from the supplement of paper PMC6555819.

These sequences were tested on LXRb:RXRa (NR concentration 270 nM, RXRa partner concentration 90 nM) (assay: PBM binding z-score (relative to random genomic background probes); higher = stronger binding; sequences stand for … in GC…GCGATTGACAGCGTAGAATGAAGG).
In short: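 The probes on custom Agilent 4×180K protein-binding microarrays were double-stranded, with 34-nt variable regions bearing direct-repeat seeds, single-nucleotide variants, half-site ablations and random human genomic background sequences. Incubation lasted 1 h with ligand-free nuclear receptor dimers in PBS pH 7.4, 2% milk, 0.02% Triton X-100, 1 mM DTT, 0.2 mg/mL BSA and 0.4 mg/ml salmon testes DNA. Antibodies against each partner (one per run) detected bound dimers, and fluorescence scans were regression-normalized. Binding z-scores take the random background probes as reference.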

Sequence	PBM binding z-score
TCATAAAGGTAAACAGGTGAAAGTCCGTAAGTTA	1.44
ATATGTAGGTTACATCCGGTTCATTCAGGCTATG	2.07
TCTATTAGTTGACGGGCAACCGACGAGTCCGTTT	0.407
CAGCCAAGGTCAGGGCCAGTATAGGAGGAACGTT	2.25
CGTCCAAGGTCAGAGAGGTCAGTCAATGCCGAGT	4.65
CGTCCAAGGTCAAAAGTCAGTGAAGAGATGACGG	3.79
TAGCATAGGTCATTGGGCCAGTATAGTACGCATC	4.02
ATCGAAAGGTCGAAGGTGTGTATACCCACCCGAA	2.37
GTACCAAGGTGAATAGGTTGTTGATGAGTAGGCG	0.384
TAGCCTAGGTCATTGCGCCAGTATAGTACGCATC	2.41
AGTCAAAGTTCACTAGTTAACGTAAGATTCAGCT	2.92
CCTAGTTGGTCAGGAGGGCACACACCGGATATGA	0.24
TCTTGTAGATCAGCAGGTTCAGAAAGCTGGCCAA	0.265
TCTATTAGTTGAAGGGAAACCGACGAGTCCGTTT	0.65
ACTACCAGGCCAAGTTTGGGTCACTCAAACAAAG	1.05
GCTAGCAGGCCATTTGGGTCACTCGATGACGGGC	-0.0448
TCTAGTTGGTCAAAGGTCACACGCTCGAAATGCG	5.45
AGAATGTGGTTATACGTAGATCAGGGAAGAAAGT	0.318
CCTTACTGGTCACTGACAGGTTATAGCATTTGGA	0.822
TTACCAAGGTGAGCTGAGGTCCTTGATCCAACTC	-0.383
TCATATAGGTATAGGTGAAAGTCGAACGATATGA	0.177
ACTAGCAGGCCAAGATTGGGTCACTCAAACAAAG	0.338
